Source: PubChem BioAssay AID1159580 (chemical genetic matrix, 2015)
Out of some 5,500 compounds screened, about 2,000 (36%) were called active. Inconclusive results (about 18%) are left out. Cut-off read from the data, not from the text of the source: active = normalized growth mostly below about 0.91 (no sharp cut-off); inconclusive = no clear call, values can overlap the other calls; inactive = mostly above about 0.92. Some of the results follow.

Assay: chemical genetic growth profiling, strain panel (AID 1159580);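 note: tested at 20 µM; growth read once vehicle control cultures reached saturation at 30 °C; 1 = growth at the plate median or of vehicle wells; lower values mean less growth of the strain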
Conditions: S. cerevisiae deletion strains, growth OD
[1] = locus YAR019C, strain CDC15, active compounds read low
[2] = locus YBL105C, strain PKC1, active compounds read low
[3] = locus YBR135W, strain CKS1, active compounds read low
[4] = locus YBR136W, strain MEC1, active compounds read low
[5] = locus YBR160W, strain CDC28, active compounds read low
[6] = locus YDL017W, strain CDC7, active compounds read low
[7] = locus YDL028C, strain MPS1, active compounds read low
[8] = locus YDL101C, strain DUN1, active compounds read low
[9] = locus YDL108W, strain KIN28, active compounds read low
[10] = locus YDL132W, strain cdc53, active compounds read low
[11] = locus YDL214C, strain PRR2, active compounds read low
[12] = locus YDR052C, strain DBF4, active compounds read low
[13] = locus YDR054C, strain cdc34, active compounds read low
[14] = locus YDR226W, strain ADK1, active compounds read low
[15] = locus YDR477W, strain SNF1, active compounds read low
[16] = locus YER123W, strain YCK3, active compounds read low
[17] = locus YER133W, strain GLC7, active compounds read low
[18] = locus YFL009W, strain cdc4, active compounds read low
[19] = locus YFL029C, strain CAK1, active compounds read low
[20] = locus YFR003C, strain YPI1, active compounds read low
[21] = locus YFR019W, strain FAB1, active compounds read low
[22] = locus YFR028C, strain CDC14, active compounds read low
[23] = locus YGR040W, strain KSS1, active compounds read low
[24] = locus YGR052W, strain FMP48, active compounds read low
[25] = locus YGR092W, strain DBF2, active compounds read low
[26] = locus YHR030C, strain SLT2, active compounds read low
[27] = locus YHR079C, strain IRE1, active compounds read low
[28] = locus YHR082C, strain KSP1, active compounds read low
[29] = locus YHR205W, strain SCH9, active compounds read low
[30] = locus YIL147C, strain SLN1, active compounds read low
[31] = locus YJL095W, strain BCK1, active compounds read low
[32] = locus YJL128C, strain PBS2, active compounds read low
[33] = locus YJL157C, strain FAR1, active compounds read low
[34] = locus YJR016C, strain ILV3, active compounds read low
[35] = locus YJR066W, strain TOR1 (second series), active compounds read low
[36] = locus YJR066W, strain TOR1, active compounds read low
[37] = locus YKL048C, strain ELM1, active compounds read low
[38] = locus YKL067W, strain YNK1, active compounds read low
[39] = locus YKL101W, strain HSL1, active compounds read low
[40] = locus YKL193C, strain SDS22, active compounds read low
[41] = locus YKL203C, strain TOR2, active compounds read low
[42] = locus YLR113W, strain HOG1, active compounds read low
[43] = locus YLR133W, strain CKI1, active compounds read low
[44] = locus YLR403W, strain SFP1, active compounds read low
[45] = locus YML070W, strain DAK1, active compounds read low
[46] = locus YMR001C, strain CDC5, active compounds read low
[47] = locus YMR205C, strain PFK2 (second series), active compounds read low
[48] = locus YMR277W, strain FCP1, active compounds read low
[49] = locus YNL006W, strain LST8, active compounds read low
[50] = locus YNL020C, strain ARK1, active compounds read low
[51] = locus YNL161W, strain CBK1, active compounds read low
[52] = locus YNL183C, strain NPR1, active compounds read low
[53] = locus YNL207W, strain RIO2, active compounds read low
[54] = locus YNL222W, strain SSU72, active compounds read low
[55] = locus YNL307C, strain MCK1 (second series), active compounds read low
[56] = locus YOL078W, strain AVO1, active compounds read low
[57] = locus YOL136C, strain PFK27, active compounds read low
[58] = locus YOR061W, strain CKA2, active compounds read low
[59] = locus YOR119C, strain RIO1, active compounds read low
[60] = locus YOR231W, strain MKK1, active compounds read low
[61] = locus YOR329C, strain SCD5, active compounds read low
[62] = locus YPL031C, strain PHO85, active compounds read low
[63] = locus YPL153C, strain RAD53, active compounds read low
[64] = locus YPL204W, strain HRR25, active compounds read low
[65] = locus YPL209C, strain IPL1, active compounds read low
[66] = locus YPL256C, strain CLN2, active compounds read low
[67] = locus YPR025C, strain CCL1, active compounds read low
[68] = locus YPR106W, strain ISR1, active compounds read low
[69] = locus YPR111W, strain DBF20, active compounds read low
[70] = strain NNK1, active compounds read low
[71] = strain TSCII, active compounds read low

Measured: normalized growth

O=C(CSCc1csc2ccccc12)Nc1ccc(F)c(Cl)c1
inactive: [1] 0.978 | [2] 0.977 | [3] 0.973 | [4] 0.981 | [5] 0.974 | [6] 0.98 | [7] 0.982 | [8] 0.999 | [9] 0.973 | [10] 0.982 | [11] 0.885 | [12] 0.99 | [13] 0.97 | [14] 0.986 | [15] 0.909 | [16] 0.884 | [17] 0.921 | [18] 0.978 | [19] 0.975 | [20] 0.978 | [21] 0.93 | [22] 0.975 | [23] 0.917 | [24] 0.925 | [25] 0.878 | [27] 0.858 | [28] 0.896 | [29] 0.845 | [30] 0.984 | [31] 0.877 | [32] 0.946 | [33] 0.875 | [34] 0.972 | [35] 0.893 | [36] 0.889 | [37] 0.952 | [38] 0.897 | [39] 0.89 | [40] 0.977 | [41] 0.96 | [43] 0.899 | [44] 0.889 | [45] 0.849 | [46] 0.977 | [47] 0.904 | [48] 0.978 | [49] 0.978 | [50] 0.887 | [51] 0.977 | [52] 0.879 | [53] 0.974 | [54] 0.966 | [55] 0.877 | [56] 0.979 | [57] 0.843 | [58] 0.895 | [59] 0.965 | [60] 0.814 | [61] 0.982 | [62] 0.906 | [63] 0.897 | [64] 0.907 | [65] 0.973 | [67] 0.975 | [68] 0.961 | [69] 0.952 | [70] 0.956 | [71] 0.977
active: [26] 0.821 | [42] 0.68 | [66] 0.754

O=C(Nc1ccc(Cl)cc1)SCc1c(Cl)cccc1Cl
inactive: [1] 0.985 | [2] 0.976 | [3] 0.984 | [4] 0.967 | [5] 0.988 | [6] 0.976 | [7] 0.987 | [8] 0.974 | [9] 0.959 | [10] 0.999 | [11] 0.786 | [12] 0.974 | [13] 0.953 | [14] 0.969 | [15] 0.83 | [16] 0.659 | [17] 0.834 | [18] 1 | [19] 0.975 | [20] 0.972 | [22] 0.988 | [23] 0.808 | [24] 0.765 | [25] 0.763 | [27] 0.748 | [28] 0.787 | [29] 0.919 | [30] 0.973 | [31] 0.745 | [32] 0.92 | [33] 0.76 | [34] 0.995 | [35] 0.746 | [36] 0.788 | [37] 0.891 | [38] 0.8 | [39] 0.83 | [40] 0.973 | [41] 0.891 | [43] 0.816 | [44] 0.897 | [45] 0.783 | [46] 0.971 | [47] 0.836 | [48] 0.975 | [49] 0.989 | [50] 0.771 | [51] 0.974 | [52] 0.821 | [53] 0.955 | [54] 0.979 | [55] 0.721 | [56] 0.977 | [57] 0.761 | [58] 0.756 | [59] 0.905 | [60] 0.831 | [61] 0.979 | [62] 0.778 | [63] 0.798 | [64] 0.813 | [65] 0.972 | [67] 0.988 | [68] 0.963 | [69] 0.961 | [70] 0.954 | [71] 0.978
active: [21] 0.747 | [26] 0.793 | [42] 0.728 | [66] 0.811
